The antibiotic and cytotoxicity screens of Wong et al. (2023)
Out of some 39,000 compounds screened, about 3,300 (8.5%) were called active. For the sample, actives were picked, then their nearest neighbours and some compounds at random.

These molecules were tested on HepG2 (assay: cytotoxicity call (relative viability < 0.9)). Conditions: 10 µM.
In the case of `CC=C(C)C(=O)OC1CC(OC(C)=O)C2(C(=O)OC)COC3C2C12COC(O)(C(=O)OC)C2C(C)(C12OC1(C)C1CC2OC2OC=CC21O)C3O` (configuration not stated), the cytotoxicity call is reported as “inactive”.
For `CC(=O)OC1CC2(C)C(c3ccoc3)CC3OC32C2(C)C(=O)C(O)=C3C(C)(C)C(=O)C=CC3(C)C12` (configuration not stated), the cytotoxicity call was “active”.
`COc1ccc(N=[N+]=[N-])cc1` was tested, and the cytotoxicity call was “inactive”.
In the case of `O=C1CC2(CCNCC2)CN1`, the cytotoxicity call is reported as “inactive”.
For `CNc1ccc2oc(C[C@H]3O[C@@]4(CC[C@H]3C)O[C@H]([C@H](C)C(=O)c3ccc[nH]3)[C@H](C)C[C@H]4C)nc2c1C(=O)O`, the cytotoxicity call was “active”.
For `O=C1CC[C@@H]2NCC[C@H]2N1`, the cytotoxicity call was “inactive”.
In the case of `C[C@@H](N)Cc1ccc2occc2c1`, the cytotoxicity call is reported as “inactive”.
For `NCCc1nnc2n1CCCCC2`, the cytotoxicity call was “inactive”.
`CC(C)c1cccc2c1OCC[C@H](N)[C@@H]2O` was tested, and the cytotoxicity call was “inactive”.
With `CCn1nnnc1N` the cytotoxicity call was “inactive”.
In the case of `COCCC(=O)N1C[C@H]2CCN[C@H]2C1`, the cytotoxicity call is reported as “inactive”.
In the case of `COC(=O)[C@@]1(Cc2ccccc2CN=[N+]=[N-])N=C(c2ccc(OCCCO)cc2)O[C@H]1c1ccccc1CN=[N+]=[N-]`, the cytotoxicity call is reported as “inactive”.
In the case of `NCCc1ccc(O)cc1` [listing 1 of 2 here], the cytotoxicity call is reported as “inactive”.
`CN(CCC[C@@H](O)c1cccnc1)[NH2+][O-]` was tested, and the cytotoxicity call was “inactive”.
With `COC(C)(C)CCC[C@H](C)C/C=C/C(C)=C/C(=O)OC(C)C` the cytotoxicity call was “inactive”.
With `CN1CCc2cc([C@H](CN)N(C)C)ccc21` the cytotoxicity call was “inactive”.
In the case of `C[CH2][Hg][S]c1ccccc1C(=O)[O-].[Na+]`, the cytotoxicity call is reported as “active”.
For `COC(=O)[C@@]1(Cc2ccccc2CN=[N+]=[N-])N=C(c2ccc(OCCCO)cc2)O[C@H]1c1ccccc1N=[N+]=[N-]`, the cytotoxicity call was “inactive”.
For `CC(C)[C@H]1CNC(=O)C1`, the cytotoxicity call was “inactive”.
For `O=[N+]([O-])OC1COC2C(O[N+](=O)[O-])COC12` (configuration not stated), the cytotoxicity call was “inactive”.
With `C[C@@H]1CN([C@@H](C)CO)C(=O)c2cc(NC(=O)Nc3ccccc3)ccc2O[C@@H](C)CCCCO[C@H]1CN(C)C(=O)Oc1ccccc1` the cytotoxicity call was “inactive”.
`O=C1NC(=S)NC(=O)C1=Cc1ccccc1` was tested, and the cytotoxicity call was “inactive”.
For `CC(=O)O.Cc1cc2c(C(C)C)c(O)c(O)c(C=O)c2c(O)c1-c1c(C)cc2c(C(C)C)c(O)c(O)c(C=O)c2c1O`, the cytotoxicity call was “inactive”.
With `O=C1CC2OCC=C3CN4CCC56c7ccccc7N1C5C2C3CC46.O=S(=O)(O)O` (configuration not stated) the cytotoxicity call was “active”.
With `COCC(=O)N1[C@@H]2Cn3c(ccc(C4=CCCC4)c3=O)[C@H]1[C@@H](C(=O)OC)[C@@H]2CO` the cytotoxicity call was “inactive”.
With `c1cnc2[nH]cc(CN3CCNCC3)c2c1` the cytotoxicity call was “inactive”.
With `[N-]=[N+]=Nc1ccccc1C[C@]1(C(N)=O)N=C(c2ccc(OCCCO)cc2)O[C@H]1c1ccccc1N=[N+]=[N-]` the cytotoxicity call was “inactive”.
With `CC(C)(C)[C@H]1CC[C@@]2(CC1)C[C@@H](C[Si](C)(C)C)OO2` the cytotoxicity call was “inactive”.
For `C=CC1CN2CCC1CC2C(OC(=O)OCC)c1ccnc2ccc(OC)cc12` (configuration not stated), the cytotoxicity call was “inactive”.
For `NC1(c2cccc(Cl)c2)CC1`, the cytotoxicity call was “inactive”.
For `c1ccc2cc3c(cc2c1)-c1cccc2cccc-3c12`, the cytotoxicity call was “active”.
For `O=C1C=C2C(=CCOC2O)O1` (configuration not stated), the cytotoxicity call was “active”.
`CNCc1cccnc1` was tested, and the cytotoxicity call was “active”.
For `C=CCOC(=O)[C@@H]1[C@@H](C(=O)OC)N(C)[C@@H](c2ccccc2)[C@]12C(=O)Nc1ccc(I)cc12`, the cytotoxicity call was “inactive”.
With `CC(=O)[O][Cd][O]C(C)=O` the cytotoxicity call was “inactive”.
For `CCCCCC1C(=O)OC(C)C(NC(=O)c2cccc(NC=O)c2O)C(=O)OC(C)C1OC(=O)CC(C)C` (configuration not stated) [ANTIMYCIN A (A1 shown) ], the cytotoxicity call was “active”.
With `CN1CCO[C@H]2CN(c3ncccn3)C[C@@H]21` the cytotoxicity call was “inactive”.
With `C[C@H]1O[C@H](n2cnc3c(N)ncnc32)C[C@H]1O` the cytotoxicity call was “inactive”.
For `CNC(=O)Oc1ccc2c(c1)C1(C)CCN(C)C1N2C.O=C(O)c1ccccc1O` (configuration not stated), the cytotoxicity call was “active”.
For `O=C1CCCC2C3CCCN4CCCC(CN12)C34` (configuration not stated), the cytotoxicity call was “inactive”.
For `C#CCN(C)C(C)Cc1ccccc1.Cl` (configuration not stated), the cytotoxicity call was “inactive”.
For `CC1(C)C(=O)C2OC2C2(C)C1CC(O)C1(C)C2CCC2(C)C(c3ccoc3)OC(=O)C3OC321` (stereo not drawn) [1,2alpha-EPOXYDEACETOXYDIHYDROGEDUNIN ], the cytotoxicity call was “inactive”.
For `OCC(CO)N1CCC2(CCNCC2)CC1`, the cytotoxicity call was “inactive”.
For `OC[C@@H]1[C@@H](O)[C@H](O)[C@H]2[C@@H](O)CCN21`, the cytotoxicity call was “inactive”.
With `C[C@H](CO)N1C[C@H](C)[C@@H](CN(C)C(=O)Oc2ccc3ccccc3c2)OCc2cn(nn2)CCCC1=O` the cytotoxicity call was “inactive”.
`Cc1cccc(Cc2cnc[nH]2)c1C` was tested, and the cytotoxicity call was “inactive”.
`COc1cccc(C2(O)CCCCC2CN(C)C)c1.Cl` (configuration not stated) was tested, and the cytotoxicity call was “inactive”.
With `CC(C)(C)[C@@]1(O)C[C@H]2OC(=O)C[C@]23C(=O)O[C@H]2OC(=O)[C@@H](O)[C@]231` the cytotoxicity call was “inactive”.
`C[C@@H]1CN([C@@H](C)CO)C(=O)c2c(c3ccccc3n2C)-c2ccccc2CO[C@H]1CN(C)C(=O)Oc1ccccc1` was tested, and the cytotoxicity call was “inactive”.
For `CN1C(=O)[C@]23CC4=CC=C[C@H](O)[C@H]4N2C(=O)[C@@]1(CO)SS3`, the cytotoxicity call was “active”.
`C[C@@H]1CN([C@@H](C)CO)C(=O)CCCn2nncc2CO[C@@H]1CN(C)C(=O)Oc1cccc2ccccc12` was tested, and the cytotoxicity call was “inactive”.
`CC(=O)N[C@H]1C(=O)NC(=S)N(c2ccccc2)C1=O` was tested, and the cytotoxicity call was “inactive”.
For `CN1C[C@@H]2C[C@H](C(=O)Nc3cccnc3)[C@@H](C1)O2`, the cytotoxicity call was “inactive”.
With `CC(C)c1ccc2c(c1O)CCC1C3=C(CCC21C)C(=O)OC3` (configuration not stated) the cytotoxicity call was “inactive”.
In the case of `COC(=O)C1CC(OC(C)=O)C(=O)C2C1(C)CCC1C(=O)OC(c3ccoc3)CC12C` (configuration not stated), the cytotoxicity call is reported as “inactive”.
`[N-]=[N+]=Nc1ccccc1C[C@@]1(C(=O)NCc2ccccc2)N=C(c2ccc(OCCCO)cc2)O[C@@H]1c1ccccc1N=[N+]=[N-]` was tested, and the cytotoxicity call was “inactive”.
With `CC(=O)c1c(O)cc(C)oc1=O` the cytotoxicity call was “inactive”.
For `C/C=C(\C)C(=O)O[C@H]1C[C@@H](OC(C)=O)[C@@]2(C(=O)OC)CO[C@H]3[C@@H](O)[C@@](C)([C@]45O[C@@]4(C)[C@H]4C[C@@H]5O[C@H]5OC=C[C@@]54O)[C@H]4[C@]1(CO[C@]4(O)C(=O)OC)[C@@H]32`, the cytotoxicity call was “inactive”.
With `Cl.NCCc1ccccc1` the cytotoxicity call was “inactive”.
In the case of `CC(C)=CCCC1(C)C=Cc2c(O)c3c(c(CC=C(C)C)c2O1)OC12C(=CC4CC1C(C)(C)OC2(CC=C(C)C(=O)O)C4=O)C3=O` (configuration not stated), the cytotoxicity call is reported as “active”.
`CN(C)[C@@H](CN)c1cn(C)c2ccccc12` was tested, and the cytotoxicity call was “inactive”.
For `CN1CCN([C@@H](CN)c2ccc3c(c2)OCO3)CC1`, the cytotoxicity call was “inactive”.
For `CN1C[C@@H](C(=O)O)CN2CCN(C(=O)c3ccncc3F)C[C@@H]2C1`, the cytotoxicity call was “inactive”.
With `OC1(c2cccnc2)CCNCC1` the cytotoxicity call was “inactive”.
In the case of `COc1cc2c(c(OC)c1OC)-c1ccc(OC)c(=O)cc1C(NC(C)=O)CC2` (configuration not stated), the cytotoxicity call is reported as “active”.
In the case of `COC1=CC2C3Cc4ccc(OC)c(O)c4C2(CCN3C)CC1=O` (configuration not stated), the cytotoxicity call is reported as “inactive”.
`CNC[C@@H](O)c1ccc(O)c(OC)c1` was tested, and the cytotoxicity call was “inactive”.
With `CNC(C)(C)Cc1ccccc1.O=S(=O)(O)O` the cytotoxicity call was “inactive”.
`C#CC(C)(O)CC` (configuration not stated) was tested, and the cytotoxicity call was “inactive”.
`Cc1cc(CCN)on1` was tested, and the cytotoxicity call was “inactive”.
In the case of `COc1ccc(OC(=O)N(C)C[C@@H]2OCc3ccccc3-c3c(n(C)c4ccccc34)C(=O)N([C@@H](C)CO)C[C@H]2C)cc1`, the cytotoxicity call is reported as “active”.
In the case of `C=C[C@H]1[C@H](O[C@@H]2O[C@H](CO)[C@@H](O)[C@H](O)[C@H]2O)OC=C2C(=O)OCC[C@H]21`, the cytotoxicity call is reported as “inactive”.
In the case of `c1ccc2c(c1)Nc1ccccc1S2`, the cytotoxicity call is reported as “active”.
In the case of `C1CN2CN3CCN(CN1C3)C2`, the cytotoxicity call is reported as “inactive”.
With `C[C@@H]1CN([C@@H](C)CO)C(=O)CCCn2nncc2CO[C@H]1CN(C)C(=O)Oc1ccc2ccccc2c1` the cytotoxicity call was “inactive”.
In the case of `Nc1nnns1`, the cytotoxicity call is reported as “inactive”.
With `CS(=O)(=O)C1C[C@H]2CC[C@@H](C1)N2` (some centres not stated) the cytotoxicity call was “inactive”.
`CN(C)C1=NC(=O)C2(CCNCC2)N1` was tested, and the cytotoxicity call was “inactive”.
With `C[C@H]1CN([C@@H](C)CO)C(=O)CCCn2cc(nn2)CO[C@@H]1CN(C)C(=O)Oc1ccc2ccccc2c1` the cytotoxicity call was “inactive”.
For `CC(=O)O[C@H]1C[C@@H](OC(C)=O)C(C)(C)[C@@H]2C[C@@H](OC(C)=O)[C@]3(C)[C@H](CC[C@@]4(C)[C@H](c5ccoc5)C[C@H]5O[C@@]534)[C@@]12C`, the cytotoxicity call was “inactive”.
In the case of `NC[C@@H]1CCCN2CCCC[C@H]12`, the cytotoxicity call is reported as “inactive”.
`C[C@H](CO)N1C[C@H](C)[C@H](CN(C)C(=O)Oc2ccc3ccccc3c2)OCc2cn(nn2)CCCC1=O` was tested, and the cytotoxicity call was “inactive”.
In the case of `CCOC(=O)[C@H]1[C@@H](C=C(C)C)C1(C)C`, the cytotoxicity call is reported as “inactive”.
`O=C(OC1CC2CCC(C1)[N+]21CCCC1)C(O)(c1ccccc1)c1ccccc1.[Cl-]` (configuration not stated) was tested, and the cytotoxicity call was “inactive”.
With `COc1cc2c3cc1Oc1c(OC)c(OC)cc4c1C(Cc1cccc(c1)Oc1ccc(c(O)c1)CC3N(C)CC2)N(C)CC4.Cl.Cl` (configuration not stated) the cytotoxicity call was “active”.
For `OCC(Br)(Br)Br`, the cytotoxicity call was “inactive”.
With `Cc1ccc2c(CCN)c(C)n(C)c2c1` the cytotoxicity call was “active”.
For `O=C(NC(=O)c1c(F)cccc1F)Nc1cc(Cl)c(OC(F)(F)C(F)C(F)(F)F)cc1Cl` (configuration not stated), the cytotoxicity call was “active”.
In the case of `C=C(C)C1Cc2c(ccc3c2OC2COc4cc(OC)c(OC)cc4C2C3=O)O1` (configuration not stated), the cytotoxicity call is reported as “active”.
For `NC1(c2ccc(F)cc2)CCC1`, the cytotoxicity call was “inactive”.
In the case of `CCN1C[C@]2(C)CC[C@H](O)[C@@]34[C@@H]5C[C@H]6[C@H](O)[C@@H]5[C@](O)(C[C@@H]6OC)[C@](O)([C@@H](OC)[C@H]23)[C@@H]14`, the cytotoxicity call is reported as “inactive”.
In the case of `[O-][n+]1ccccc1[S][Zn][S]c1cccc[n+]1[O-]`, the cytotoxicity call is reported as “active”.
`Cc1cccc([C@H](CN)N(C)C)c1` was tested, and the cytotoxicity call was “inactive”.
For `O=C(NC(=O)c1c(F)cccc1F)Nc1cc(Cl)c(OC(F)(F)[C@@H](F)C(F)(F)F)cc1Cl`, the cytotoxicity call was “inactive”.
In the case of `N[C@@]1(C(=O)O)CC[C@@H](C(=O)O)C1.N[C@]1(C(=O)O)CC[C@H](C(=O)O)C1`, the cytotoxicity call is reported as “inactive”.
For `CN1C(=O)NC(=O)/C(=C\C=C\c2ccco2)C1=O`, the cytotoxicity call was “inactive”.
For `Cc1ccc(C)c(C(=O)[C@H](N)CC(C)C)c1`, the cytotoxicity call was “inactive”.
With `CC12CCC3C(CC=C4CC(O)CCC43C)C1CCC2=O` (configuration not stated) the cytotoxicity call was “inactive”.
In the case of `N#Cc1cccnc1N1CCNCC1`, the cytotoxicity call is reported as “inactive”.
With `Cl.NCC(O)c1ccc(O)cc1` (configuration not stated) the cytotoxicity call was “inactive”.
For `NCCc1ccc(O)cc1` [listing 2 of 2 here], the cytotoxicity call was “inactive”.
With `COc1ccc(C(=O)O[C@H]2CC[C@@]3(C)[C@@H]4CC[C@H]5[C@]6(O)C[C@H](O)[C@@]7(O)[C@@H](CN8C[C@@H](C)CC[C@H]8[C@@]7(C)O)[C@]6(O)C[C@@]53O[C@]24O)cc1OC` the cytotoxicity call was “inactive”.
`C[C@@H]1CN([C@@H](C)CO)C(=O)CCCn2cc(nn2)CO[C@@H]1CN(C)C(=O)Oc1cccc2ccccc12` was tested, and the cytotoxicity call was “inactive”.
In the case of `O=C1CNC[C@@H]2c3cccc(F)c3CCN12`, the cytotoxicity call is reported as “inactive”.
`CC(COc1ccc(Oc2ccccc2)cc1)Oc1ccccn1` (configuration not stated) was tested, and the cytotoxicity call was “inactive”.
`C=CCC1(O)CCC2C3CCC4=CCCCC4C3CCC21C` (configuration not stated) was tested, and the cytotoxicity call was “inactive”.
With `[NH2][Pt]1([NH2])[O]C(=O)C2(CCC2)C(=O)[O]1` the cytotoxicity call was “inactive”.
